From PubChem
Sampled rows, rich in hits. Any-hit rate of the full collection: about 4.6%.
Tau fluor cs – counter-screen for tau fibril formation inhibitors; tau K18 P301L Alexa594 fluorescence, heparin fibrillization; Potency, µM (titrated, usually from 57.7 µM), inactives show at the highest dose activity change, negative = decrease; 280,000 compounds, 0.93% hits; AID 1463; also: potency is read from the fitted curve at half-maximal effect; nearly all actives have a fitted effect of over 55% in size
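Human K18 P301L tau (15 uM unlabeled plus 0.24 uM Alexa 594-labeled, final) in 100 mM sodium acetate pH 7 was mixed with compound and 20 uM heparin and incubated 6 hr at 37 C.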
TR SRC2 fluor cs – counter-screen for TRb-SRC2 inhibitors: fluorescence interference; 280,000 compounds, 0.29% hits; Potency, µM (titrated, usually from 106 µM), for inactives: top-dose fluorescence change, negative = quenching; TRb/SRC2 Texas Red total fluorescence interference; active = well fitted curve in either direction with a large enough effect; inconclusive = small, poorly fitted or top-dose-only effect; also: potency is read from the fitted curve at half-maximal effect
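Human TRb ligand-binding domain at 0.6 uM with 20 nM Texas Red SRC2 peptide in Tris buffer containing 1 uM T3 and 5% DMSO, incubated with compound 5 h at ambient temperature. Total fluorescence (555/632 nm) calculated as parallel + 2 × perpendicular.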
Tau FP inhib – tau fibrillization inhibition (FP); P10636; K18 P301L tau heparin fibrillization, Alexa594 FP, 6 h; Potency, µM (highest dose often 57.7 µM), inactives show at the highest dose activity, negative = inhibition, hits mostly inhibitors; 280,000 compounds, 0.39% hits; also: potency is read from the fitted curve at half-maximal effect; nearly all actives have a fitted effect of over 55% in size
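Compound effects on tau fibrillization are measured by Alexa 594 fluorescence polarization (ex 555, em 632 nm). K18 P301L tau is used at 15 uM with 0.24 uM labeled tracer, and 20 uM heparin induces aggregation over 6 hr at 37 C.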
Tau fibril ThT – blocks human tau fibril formation measured by thioflavin T; recombinant tau K18 P301L (four-repeat tau fragment), heparin-induced fibrillization, ThT fluorescence; P10636; AID 1460; 270,000 compounds, 2.1% hits; Potency, µM (top dose mostly 57.4 µM), for the others: at the highest dose activity, negative = inhibition, hits mostly inhibitors; also: potency is read from the fitted curve at half-maximal effect; nearly all actives have a fitted effect of over 55% in size
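Heparin-induced (20 uM) aggregation of recombinant human K18 P301L tau, 15 uM unlabeled with 0.24 uM labeled, pH 7 acetate buffer, 6 hr at 37 C with compound. Fibrils quantified by 30 uM ThT fluorescence after 1 hr ambient incubation.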
PNC assembly inh – perinucleolar compartment assembly inhibition; PC3M PTB-GFP, PNC prevalence imaging, 16 h; stronger effect = lower value; activity change (PNC), negative = inhibition, % at 10 µM; 140,000 compounds, 3.1% hits; AID 2417;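 active = readout at or below -70, meaning at least 70% loss of cells showing the perinucleolar compartment, a nuclear body marking cancer cells; inconclusive = readout between -30 and a set limit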;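 also: plate controls were DMSO wells for no effect and camptothecin positive control wells for full effect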
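Compounds are pinned in duplicate onto adhered PC3M cells stably expressing GFP-tagged PTB and incubated 16 h at 37 C. Cells are then fixed, nuclei stained with Hoechst, and PNC-positive cells counted.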
TRb SRC2 PPI – inhibitors of human thyroid hormone receptor beta-SRC2 interaction; AID 1469; P10828; Potency, µM (titrated, usually from 106 µM), inactives show at the highest dose activity change, negative = inhibition, actives largely listed as inhibitors; 280,000 compounds, 0.065% hits; TRbeta-SRC2 peptide binding, fluorescence polarization; receptor liganded with 1 µM T3;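 also: potency is read from the fitted curve at half-maximal effect; plate controls were bound peptide for no effect and peptide without receptor for full effect; nearly all actives have a fitted effect of over 50% in size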
Target sequence (P10828 whole entry, looked up): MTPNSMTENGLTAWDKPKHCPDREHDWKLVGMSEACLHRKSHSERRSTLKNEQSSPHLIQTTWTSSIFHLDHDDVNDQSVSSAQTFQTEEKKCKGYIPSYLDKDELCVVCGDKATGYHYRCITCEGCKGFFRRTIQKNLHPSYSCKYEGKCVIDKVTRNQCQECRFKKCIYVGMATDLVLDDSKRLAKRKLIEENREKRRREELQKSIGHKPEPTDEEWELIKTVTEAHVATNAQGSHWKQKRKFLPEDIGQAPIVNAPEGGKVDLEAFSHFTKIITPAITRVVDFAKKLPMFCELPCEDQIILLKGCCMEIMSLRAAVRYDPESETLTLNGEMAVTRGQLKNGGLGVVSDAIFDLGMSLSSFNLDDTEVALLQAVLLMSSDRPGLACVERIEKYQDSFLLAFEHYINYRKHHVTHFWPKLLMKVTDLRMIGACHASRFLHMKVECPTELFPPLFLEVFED
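Fluorescence polarization of 20 nM Texas Red SRC2 peptide (20-aa NR interaction domain) bound to 0.6 uM human TRb ligand-binding domain, with 1 uM T3, after 5 hr at ambient temperature; inhibition seen as decreased polarization.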
Numbers without * were called inactive; ? = inconclusive; . = not tested or not shown; [ ] = dose if it differs, or a comment. Unless noted, calls follow the shape of the dose curve; as a rule, active = well fitted curve in the direction sought with a large enough effect; inconclusive = small, poorly fitted or top-dose-only effect, or another doubt; inactive = no such curve, though single readings can be large; an effect the other way counts as inactive or inconclusive. Unless noted, % is scaled to controls: 0 for no effect and ±100 for the full control effect.

SMILES	Tau fluor cs	TR SRC2 fluor cs	Tau FP inhib	Tau fibril ThT	PNC assembly inh	TRb SRC2 PPI
CCOc1ccc(S(=O)(=O)Nc2cc(S(=O)(=O)N(CC)CC)ccc2N2CCCC2)cc1	-16%	-1%[53 µM]	?	-15%	-121*	0%[53 µM]
COc1ccc(S(=O)(=O)N2CCC(N3CCCCC3)CC2)cc1	-3%	-1%	-1%	-12%	8	5%
Cc1ccccc1-c1ccc(Nc2ccc(N3CCOCC3)cc2)nn1	?	-3%	8%	14µM*	43	-22%
CC(=O)Nc1ccc(C2=NNC(=Nc3ccc(S(=O)(=O)N4CCOCC4)cc3)SC2)cc1	16µM*[quencher]	-8%	?	4.5µM*	.	-6%
CN(C)c1ccc(N=C/C=C2/N(C)c3ccccc3C2(C)C)cc1	?	10%	?	3.2µM*	-7	-9%
Oc1cc2c(cc1O)C(c1ccccc1)CNCC2 (stereo not given)	?	-4%	?	?	.	2%
O=C(NCCSc1c(-c2ccccc2)[nH]c2ccccc12)c1cc2ccccc2oc1=O	7.1µM*[quencher]	-2%	-12%	?	-86*	4%
O=C(NCc1cccnc1)C1COc2ccccc2O1 (stereo not given)	1%	-5%	1%	0%	80	-5%
C=CCn1c(SCC(=O)NCCCC)nc2scc(-c3ccco3)c2c1=O	-11%	-8%	-12%	?	31	4%
O=C(N/N=C/c1ccccc1Cl)c1nc2ccc([N+](=O)[O-])cc2c(=O)[nH]1	?	-3%	1%	10µM*	.	8%
OC[C@@H]1[C@@H](c2ccc(Cl)cc2)C(c2ccc(F)cc2)=NN1c1ccccc1	25µM*[quencher]	-5%	14%[81.3 µM]	-23%[81.4 µM]	.	-1%
O=C(c1ccccc1Sc1ccc([N+](=O)[O-])cc1Cl)N1CCOCC1	0%	0%	2%	2%	.	-2%
CCCCCCCCC#Cc1nc(C)ccc1OC	-14%[126 µM]	0%[201 µM]	-7%[126 µM]	-10%[126 µM]	.	4%[201 µM]
Nc1ccc2nc(SCc3ccccc3F)sc2c1	0.56µM*[quencher]	-1%	?	.	.	-3%
Cc1cc(C)c2c(=O)n(CC(=O)Nc3cccc(F)c3)sc2n1	-23%	-9%	14µM*	14µM*	.	2%
Cc1[nH]ccc(=O)c1OCc1ccc(Cl)cc1	-14%	-1%	-11%	-14%	-124*	-2%
O=C(CN1CCCCCC1)N/N=C/c1ccc(Cl)c(Cl)c1	8%	1%	1%	13%	-6	-2%
CCC(C)NC(=O)CCSCCC(=O)NC(C)CC (stereo not given)	3%	2%	-3%	-10%	-104*	-3%
O=C(CSCc1ccc(Br)cc1)Nc1ccc(S(=O)(=O)N2CCOCC2)cc1	?	1%	-21%	-6%	39	4%
Cc1cc(C)cc(C(=O)N(NC(=O)Nc2ccc(Cl)cc2)C(C)(C)C)c1	-27%	-3%	-14%	1%	15	-4%
COc1ccc(S(=O)(=O)N2CCC(C(=O)N3CCOCC3)CC2)cc1	-10%	-2%	-4%	-6%	-100*	5%
O=C(C[n+]1ccc(CCSc2ccc(F)cc2)cc1)c1ccccc1	-14%	0%	?	28µM*	.	-3%
CCN(CC)C(=O)C1CCCN(c2ncnc3c2cnn3-c2cccc(C)c2)C1 (stereo not given)	-3%	-1%	-4%	-13%	?	-17%
Cc1[nH]c2ccc(C(=O)Nc3ccc(F)cc3)cc2c1C	14µM*[quencher]	-1%	?	13µM*	.	3%
CCN(CC)c1ccc(NC(=O)C(Cc2ccccc2)NS(=O)(=O)c2ccc(Br)s2)c(C)c1 (stereo not given)	?	-2%	0%	-10%	.	-5%
